Assay results taken from PubChem BioAssay (NCI).
Compounds without any hit were thinned out: in the full panel of roughly 83,000, 20% have a hit.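 Activity criterion: percent growth below 10, measured after cells in 96-well plates were exposed to a single compound concentration for 48 hours.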 A number with no mark means an inactive call. Calls of active or inactive are those of the source.

Columns and labels:
Assay in all cases: NCI-60 one-dose screen, 48 h (100 = growth as untreated, 0 = no growth, -100 = all killed)
[1] = system: SK-MEL-2 melanoma; settings: 10 µM
[2] = system: EKVX NSCLC; settings: 10 µM unless noted
[3] = system: SN12C renal; settings: 10 µM unless noted
[4] = system: TK-10 renal; settings: 10 µM unless noted
[5] = system: ACHN renal; settings: 10 µM unless noted
[6] = system: CAKI-1 renal; settings: 10 µM unless noted
[7] = system: CCRF-CEM leukemia; settings: 10 µM unless noted
[8] = system: MOLT-4 leukemia; settings: 10 µM unless noted
[9] = system: SR leukemia; settings: 10 µM unless noted
[10] = system: RPMI-8226 leukemia; settings: 10 µM unless noted
[11] = system: OVCAR-8 ovarian; settings: 10 µM unless noted
[12] = system: OVCAR-5 ovarian; settings: 10 µM unless noted
[13] = system: OVCAR-4 ovarian; settings: 10 µM unless noted
[14] = system: SK-OV-3 ovarian; settings: 10 µM unless noted
[15] = system: IGROV1 ovarian; settings: 10 µM unless noted
[16] = system: OVCAR-3 ovarian; settings: 10 µM unless noted
[17] = system: NCI/ADR-RES ovarian; settings: 10 µM unless noted
[18] = system: UO-31 renal; settings: 10 µM unless noted
[19] = system: A498 renal; settings: 10 µM unless noted
[20] = system: HS 578T breast; settings: 10 µM

Row | SMILES | growth [1] | growth [2] [%] | growth [3] | growth [4] | growth [5] | growth [6] | growth [7] | growth [8] | growth [9] | growth [10] | growth [11] | growth [12] | growth [13] [%] | growth [14] [%] | growth [15] | growth [16] | growth [17] | growth [18] | growth [19] | growth [20]
1 | ClCc1ccc(-c2ccc(Cn3cnc4nc(Cl)nc(Cl)c43)cc2)cc1 | 65.8% | 82.7 | -29.8% (active) | -28.4% (active) | 5.65% (active) | -93.6% (active) | -48.5% (active) | -42.5% (active) | -37.1% (active) | -55.8% (active) | -72.1% (active) | -11.1% (active) | 46.6 | 72.5 | 21% | -77.6% (active) | 24.8% |  |  | 
2 | COC(=O)c1[nH]cnc1/N=N/N(C)CCO | 108% | 97.9 | 102% | 129% | 103% |  | 102% | 85.8% | 75.4% |  | 109% | 92.9% | 105 | 98.3 | 109% | 99% | 95.9% | 84.9% | 121% | -26.7% (active)
3 | CC(=Nc1ccccc1)C1=C(O)C(Cc2ccccc2)NC1=O (stereo not given) | 26.9% | 23.3 | 36.6% | 54.2% | 40.8% |  | -10.9% (active) |  | -12% (active) |  | -50.4% (active) | 18.9% | 39.6 | 16.8 | 6.28% (active) | -42.4% (active) | -8.97% (active) | 43.6% | -22.1% (active) | -15.3% (active)
4 | CC(=O)OCCC/C(=C\c1ccc2ccccc2c1)[N+](=O)[O-] | -68.5% (active) | 42.1 | -66.4% (active) | -64.4% (active) | -92.6% (active) |  | -49.4% (active) | -26.1% (active) | -33.8% (active) |  | -91.3% (active) | -93.2% (active) | 11.1 | 57.9 | -82.3% (active) | -96.6% (active) | -7.25% (active) | -99.8% (active) | -22.4% (active) | -40% (active)
